Source: PubChem
MITF inh – human MITF inhibition, primary screen. O75030. hit rate 0.91% among 650,000. inhibition, % at 2.6 µM. AlphaScreen MITF homodimerization, bead proximity signal; in the data active = inhibition above about 50%;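 note: 0% = vehicle wells with protein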
TEAD-YAP inh – TEAD-YAP interaction inhibition; HEK-TIYL cells, TEAD-Gal4/YAP UAS-luciferase luminescence; inhibition, % at 9.12 µM; hit rate 1.4% among 640,000; in the data active = inhibition above about 32%;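 note: 0% = median of test compound wells and 100% = reference inhibitor wells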
FBW7 act – human FBW7 E3 ligase activation, primary screen; normalized activity (activation), % at 26.1 µM; AlphaScreen FBW7–phospho-cyclin E peptide binding, activator screen; Q969H0; hit rate 0.13% among 650,000; in the data active = normalized activity above about 1.9%;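 note: purified mutant Fbw7 with reduced substrate affinity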
GPR151 activ – human GPR151 activation. PathHunter beta-arrestin GPR151 cells, luminescence. hit rate 1% among 650,000. Q8TDV0. activation, % at 11.2 µM; in the data active = activation above about 4.9%;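 note: 0% = median of compound wells and 100% = cells with positive control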
Target sequence (Q8TDV0 whole entry, looked up): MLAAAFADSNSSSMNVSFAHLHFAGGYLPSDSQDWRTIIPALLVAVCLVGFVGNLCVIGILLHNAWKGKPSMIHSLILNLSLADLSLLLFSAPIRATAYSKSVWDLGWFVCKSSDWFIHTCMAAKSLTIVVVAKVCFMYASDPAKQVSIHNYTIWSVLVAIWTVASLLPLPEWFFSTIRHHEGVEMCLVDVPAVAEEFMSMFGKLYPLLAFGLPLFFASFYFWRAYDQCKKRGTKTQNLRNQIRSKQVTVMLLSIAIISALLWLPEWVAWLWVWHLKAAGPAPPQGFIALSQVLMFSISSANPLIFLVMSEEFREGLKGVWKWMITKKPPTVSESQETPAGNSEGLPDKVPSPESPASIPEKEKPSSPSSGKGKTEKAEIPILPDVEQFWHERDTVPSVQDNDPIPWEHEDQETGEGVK
* hit, by the source's call. The list is not random: actives were taken first. Their share in the collection is about 3.4%.

SMILES	MITF inh	TEAD-YAP inh	FBW7 act	GPR151 activ
Fc1ccc(-c2cc(Nc3ncccn3)nc(-c3ccccn3)n2)cc1	4.5	-1.7	-0.4	-1.3
Cc1ccsc1CN1CCN(c2ccc([N+](=O)[O-])cc2)CC1	44.9	1.4	-0.2	0.3
COc1ccc(-n2nc(C(=O)NCC(=O)N3CCC(Cc4ccccc4)CC3)c3ccccc3c2=O)cc1	11.2	32.7*	0.1	1.5
Cc1cc(C(=O)COC(=O)c2cccc(S(=O)(=O)N(C)C)c2)c(C)n1CC1CCCO1 (stereo not drawn)	22.0	-23.2	0.2	-1.1
COc1ccc(CN2CCCCCC2)cc1	1.7	4.7	0.0	0.3
Cc1ncc2c(c1CNC(=O)Cc1cccs1)CCN(C(=O)CCC1CCCC1)C2	9.2	-7.9	0.4	-0.4
COc1ccccc1CNC(=O)C1c2ccccc2C(=O)N2CCc3ccccc3C12 (stereo not drawn)	-4.6	-4.6	-0.2	-0.3
CC[n+]1ccccc1/C=C/N(C(C)=O)c1ccccc1	10.2	-9.2	0.5	-0.2
CC(Cc1cccs1)NC(=O)C1c2ccccc2Oc2ccccc21 (stereo not drawn)	5.4	10.4	0.1	-0.8
O=C(CSc1ccccc1)N1CCN(c2nc3ccccc3s2)CC1	3.1	37.5*	0.2	-7.4
CN(C)/C=N/C1=C(C#N)C(c2ccc3c(c2)OCO3)c2ccc3ccccc3c2O1 (stereo not drawn)	-7.2	44.7*	0.0	0.9
C/C(=N/NC(=O)c1ccc([N+](=O)[O-])cc1)c1ccc(O)cc1O	-7.1	84.0*	-1.0	-1.4
COc1cc([C@@H]2c3cc4c(cc3C(OC3O[C@@H]5COC(C)O[C@H]5[C@H](O)[C@H]3O)C3COC(=O)[C@@H]32)OCO4)cc(OC)c1O (stereo partly drawn)	7.7	-26.1	0.1	0.2
COc1ccc(CN2CCN(c3ccccn3)CC2)cc1O	49.5	4.3	0.2	-0.8
COc1cc([C@@H]2c3cc4c(cc3[C@H](O)C3COC(=O)[C@@H]32)OCO4)cc(OC)c1OC (stereo partly drawn)	-1.1	55.2*	0.0	1.0
COc1ccc(C2C(C(=O)OC(C)C)=C(C)NC3=C2C(=O)CC(C)(C)C3)c(OC)c1OC (stereo not drawn)	-6.2	-6.9	-0.2	0.7
CNS(=O)(=O)c1cccc(C(=O)OCC(=O)c2cc(C)n(CC3CCCO3)c2C)c1 (stereo not drawn)	-10.2	56.9*	-0.1	0.5
O=C(Nc1ccc(-c2ccco2)cc1)C1CCCN(Cc2ccncc2)C1 (stereo not drawn)	-8.1	10.9	0.0	-0.4
COc1ccc(-c2cc(NCc3cccc(C(F)(F)F)c3)nc(N)n2)cc1	8.7	3.3	0.4	0.3
Cc1ccc(S(=O)(=O)Nc2ccccc2C(=O)Nc2nc(-c3ccc(Br)cc3)cs2)cc1	-8.0	38.1*	-0.3	1.9
O=C1CCCN1CCCNc1nc(Nc2ccc(N3CCOCC3)cc2)nc2c1ncn2-c1ccsc1	-1.2	59.5*	-0.3	-0.9
CCOc1ccc(NC(=O)C2=C(C)NC(=O)NC2c2ccccc2)cc1 (stereo not drawn)	-4.0	-3.1	-0.2	0.1
Cc1ccc(C(=O)Nc2ccc(O)cc2C(=O)O)cc1[N+](=O)[O-]	79.9*	12.6	-1.3	-5.8
CCOc1cc(C)c(C)cc1S(=O)(=O)n1ccnc1C	-2.8	-2.9	0.1	-0.4
O=C1OC(OC(=O)c2ccccc2)C(Nc2cccc(O)c2)=C1Cl (stereo not drawn)	11.2	1.7	2.4*	-1.0
SMILES	MITF inh	TEAD-YAP inh	FBW7 act	GPR151 activ
CCNC(=O)c1c(NC(=O)/C=C/c2ccco2)sc2c1CCCC2	-0.9	1.1	0.8	1.1
Cc1c(NC(=O)/C(=C\c2ccccc2)NC(=O)c2ccccc2)c(=O)n(-c2ccccc2)n1C	12.1	-13.6	1.9*	-1.1
NC(=O)c1ccccc1NC(=O)c1ccc(Cn2nnc3ccccc32)cc1	4.0	56.1*	-0.1	0.0
Cc1cnc(Nc2ccccn2)nc1Nc1ccc(N2CCOCC2)cc1	8.0	7.0	-0.6	1.2
Oc1ccc(-c2cnn3c(N4CCOCC4)ccnc23)cc1	-0.4	98.3*	-0.2	-1.4
Cc1ccc(-c2cnn(-c3ccc(C(=O)O)cc3)c2)cc1	-1.5	42.4*	-0.2	-11.3
CC(Oc1cccc(Cl)c1)C(=O)Nc1cccc(F)c1 (stereo not drawn)	19.7	2.4	0.3	0.2
C/C=C(\CC(NCc1ccccc1)c1ccccc1)C[Si](C)(C)C (stereo not drawn)	12.3	-2.5	0.0	-0.5
COCCNC(=O)c1ccc(CNC(=O)c2ccc3c(c2)OCO3)cc1	8.6	-7.5	0.2	-1.0
O=C(c1ccc(S(=O)(=O)c2ccccc2Cl)c([N+](=O)[O-])c1)N1CCN(Cc2ccccc2)CC1	7.6	33.2*	0.0	1.7
Cc1cc2cc3c(cc2n2c(=O)n(CC(=O)N(C)C4CCCCC4)nc12)OCO3	-5.6	-14.5	0.2	-0.5
CCc1ccc2sc(N3CCC(C(=O)NC4CCCC4)CC3)nc2c1	-4.4	65.0*	-0.2	3.1
Cc1ccnc(NC(=O)/C=C/c2cccs2)c1	16.5	55.1*	0.8	-6.3
COc1cc(C(=O)c2cc(Br)ccc2N)cc(OC)c1OC	12.9	51.0*	0.0	-0.3
O=C(c1nc2sccn2c1CNCC(c1ccccn1)N1CCOCC1)N1CCCC1 (stereo not drawn)	11.4	8.6	-0.3	1.2
O=C(CSc1nnc(-c2cccnc2)s1)Nc1ccnc2ccccc12	-10.8	47.8*	-0.4	-0.5
O=C1CCCN1Cc1cc(Cl)c2cccnc2c1O	64.5*	8.7	-0.1	0.6
Cc1ccnc(SCc2cc(=O)c(OC(=O)c3cc(Cl)ccc3Cl)co2)n1	9.4	7.5	-0.5	-1.3
NS(=O)(=O)c1ccc(Nc2nccc(-c3cccc(Cl)c3Cl)n2)cc1	13.6	-5.5	23.9*	0.6
O=C(N/N=C/c1cccc(O)c1O)c1ccc(O)cc1	56.6*	-8.6	-1.1	-0.6
Cc1ccc(NC(=O)CSc2nc3ccsc3c(=O)n2-c2ccccc2)cc1Cl	-8.7	11.6	-0.2	0.9
Oc1ccc(Br)cc1/C=N/Nc1ncnc2nc[nH]c12	75.0*	71.8*	-0.5	-2.2
COCCCNc1nc2nonc2nc1N1CCN(C2CCc3ccccc3C2)CC1 (stereo not drawn)	12.5	-12.1	0.1	-0.9
O=C(Cc1ccccc1Cl)Nc1nc2c(s1)CCCC2	2.2	16.8	-0.1	2.5
OCC1CCCCN1c1nc(-c2cccs2)nc2ccccc12 (stereo not drawn)	-0.3	74.0*	0.1	1.1
SMILES	MITF inh	TEAD-YAP inh	FBW7 act	GPR151 activ
Cc1ccc(/C=C/c2ccncc2)cc1	-5.0	51.2*	0.0	-5.9
N#Cc1cccc(Cn2c(-c3nonc3N)nc3ccccc32)c1	15.3	48.1*	0.1	-0.8
O=C(CSc1nnc2ccc(-c3ccccc3)nn12)NCc1ccccc1	8.9	41.2*	0.1	0.0
O=C(Nc1ccccc1C(F)(F)F)c1ccc(NC(=O)c2ccco2)cc1	5.3	-18.6	-0.2	-0.8
CC(C)(c1ccccc1)c1ccc(OCC(=O)NC2CCCC2)cc1	11.8	-4.3	1.9*	0.5
Cc1ccnc(NC(c2cccnc2)c2ccc3cccnc3c2O)c1 (stereo not drawn)	65.5*	20.1	-0.3	0.2
COc1ccc(-n2nc(C(=O)NCC(=O)NCCc3ccc(OC)c(OC)c3)c3ccccc3c2=O)cc1Cl	7.6	37.7*	0.0	-1.3
